# Among all 280,000 compounds or so, about 1,100 (0.39%) were called active. About 7% were inconclusive and are not listed. This is one part of a sample in which actives are shown more often than they occur. Calls come from the whole dose curve; as a rule, active = well fitted inhibition curve with a large enough effect; inconclusive = small, poorly fitted or top-dose-only effect, or effect the other way; inactive = flat fitted curve, though single readings scatter.
# Biological target: Microtubule-associated protein tau (Homo sapiens) (UniProt P10636)
# Sequence (P10636 561-689 P618L limits assumed): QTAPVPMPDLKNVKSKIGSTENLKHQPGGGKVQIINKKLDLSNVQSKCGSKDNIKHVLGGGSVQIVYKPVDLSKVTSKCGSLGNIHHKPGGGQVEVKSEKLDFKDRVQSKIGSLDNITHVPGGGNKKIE
# Experiment: qHTS for Inhibitors of Tau Fibril Formation, Fluorescence Polarization; note: nearly all actives have a fitted effect of over 55% in size
# Conditions: K18 P301L tau heparin fibrillization, Alexa594 FP, 6 h; series mostly up to 57.7 µM; activity, negative = inhibition: at the top concentration
# From the text: NIH Molecular Libraries Probe Production Network [MLPCN]
# NIH Chemical Genomics Center [NCGC]
# Assay Provider: Carlo Ballatore, University of Pennsylvania
# The microtubule-associated protein tau is an abundant protein in the axons of neurons that stabilizes microtubules. With its ability to modulate microtubule dynamics, tau contributes directly or indirectly, to key structural and regulatory cellular functions. Particularly important is the influence tau exerts on axonal transport, which allows signaling molecules, trophic factors and other essential cellular constituents to travel along the axons. Under pathological conditions, tau becomes sequestered into insoluble aggregates called neurofibrillary tangles. This phenomenon is believed to have pathological consequences by promoting axonal transport deficits that ultimately lead to synaptic dysfunction and neuronal loss. To identify inhibitors of tau aggregation, a heparin-induced tau fibril formation assay was used that employed a recombinantly expressed fragment of tau, K18 (Q242-E372), bearing a P301L mutation (Gustke et al. 1994; Hong et al. 1998).
# Gustke, N., B. Trinczek, et al. (1994). "Domains of tau protein and interactions with microtubules." Biochemistry 33(32): 9511-22.
# Hong, M., V. Zhukareva, et al. (1998).
# Li, W. and V. M. Lee (2006). "Characterization of two VQIXXK motifs for tau fibrillization in vitro." Biochemistry 45(51): 15692-701.
# von Bergen, M., S. Barghorn, et al. (2001). "Mutations of tau protein in frontotemporal dementia promote aggregation of paired helical filaments by enhancing local beta-structure." J Biol Chem 276(51): 48165-74.
# NCGC Assay Protocol Summary:
# For screening, 2 uL/well human K18 P301L (15 uM unlabeled and 0.24 uM Alexa 594-labeled tau final concentrations) in reagent buffer (100 mM sodium acetate pH 7) was dispensed into black solid 1536-well plates (Grenier) using a solenoid-based dispenser. Following transfer of 23 nL compound or DMSO vehicle by a pin tool, 2 uL/well heparin (20 uM final concentration) in reagent buffer was added and the plate centrifuged 15 s at 1000 RPM. Plates were incubated 6 hr at 37 C and then 1 uL/well ThT (30 uM final concentration) was added. After a 1 hr ambient incubation, the plates were read by an Envision (Perkin Elmer) to monitor Alexa 594 FP (555 nm excitation and 632 nm emission).
# Keywords: NIH Roadmap, MLPCN, MLI, MLSMR, NCGC, qHTS, tau, tauopathies, Alzheimer's disease, fibril, neurodegeneration, aggregation
# % is set by controls: 0 for no effect and ±100 for the full control effect; potency is the fitted concentration of half-maximal effect.
Structure (SMILES),Potency,"activity, negative = inhibition"
CC[N+](C)(CC)CCC[n+]1c(-c2ccccc2)c2cc(N)ccc2c2ccc(N)cc21,6.31 µM (active),–
CO[C@@H]1C[C@@H](C[C@H]2CC[C@H](C)[C@@H]([C@@H](C)C(=O)O)O2)O[C@]2(O[C@](C)([C@H]3CC[C@@](C)(C4OC([C@H]5O[C@@](O)(CO)[C@H](C)C[C@@H]5C)C[C@@H]4C)O3)C[C@H]2C)[C@@H]1C (stereo not given in full),–,-0.541% (inactive)
CN(C)[C@@H]1C(=O)C(C(N)=O)=C(O)[C@@]2(O)C(=O)C3=C(O)c4c(O)cccc4[C@@](C)(O)C3CC12 (stereo not given in full),–,-1.29% (inactive)
CCCN(C/C=C/I)C1CCc2ccc(O)cc2C1 (stereo not given),–,-3.39% (inactive)
c1ccc2sc(SNC3CCCCC3)nc2c1,–,2.44% (inactive)

# Reference: PubChem BioAssay AID1468 (National Center for Advancing Translational Sciences (NCATS), 2008)
